Screening data (PubChem)
L3MBTL1 inh: inhibitors of human L3MBTL1; Potency, µM (doses to about 57.1 µM), actives largely listed as inhibitors; Q9Y468; AlphaScreen L3MBTL1–H3K9me1 peptide binding; hit rate 0.66% among 230,000; further: nearly all actives have a fitted effect of over 60% in size
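L3MBTL1 50 nM + b-AHA-H3(1-15)K9me1 75 nM, 30 min RT; compound added, 30 min RT; streptavidin donor/Ni-chelate acceptor beads 10 ug/mL each final, 30 min RT dark; AlphaScreen read.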
WRN inhibitor: WRN helicase (human) inhibition; Q14191; WRN helicase unwinding, fluorescent forked duplex, kinetic; Potency, µM (doses to about 114 µM), hits mostly inhibitors; hit rate 0.46% among 360,000; AID 651768; further: nearly all actives have a fitted effect of over 55% in size
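WRN at 20 nM final preincubated with compound 15 min at room temperature; reaction started with 100 nM fluorophore/quencher forked duplex oligonucleotide and 2 mM ATP final. Unwinding followed kinetically by red fluorescence (ex 525, em 598 nm).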
BLM helicase inh: blocks DNA unwinding by human BLM helicase | recombinant BLM DNA unwinding, fluorescence dequenching | Potency, µM (titrated, usually from 56.1 µM), usual class: inhibitors | hit rate 0.2% among 350,000; further: nearly all actives have a fitted effect of over 35% in size
Target sequence (P54132 whole entry, looked up): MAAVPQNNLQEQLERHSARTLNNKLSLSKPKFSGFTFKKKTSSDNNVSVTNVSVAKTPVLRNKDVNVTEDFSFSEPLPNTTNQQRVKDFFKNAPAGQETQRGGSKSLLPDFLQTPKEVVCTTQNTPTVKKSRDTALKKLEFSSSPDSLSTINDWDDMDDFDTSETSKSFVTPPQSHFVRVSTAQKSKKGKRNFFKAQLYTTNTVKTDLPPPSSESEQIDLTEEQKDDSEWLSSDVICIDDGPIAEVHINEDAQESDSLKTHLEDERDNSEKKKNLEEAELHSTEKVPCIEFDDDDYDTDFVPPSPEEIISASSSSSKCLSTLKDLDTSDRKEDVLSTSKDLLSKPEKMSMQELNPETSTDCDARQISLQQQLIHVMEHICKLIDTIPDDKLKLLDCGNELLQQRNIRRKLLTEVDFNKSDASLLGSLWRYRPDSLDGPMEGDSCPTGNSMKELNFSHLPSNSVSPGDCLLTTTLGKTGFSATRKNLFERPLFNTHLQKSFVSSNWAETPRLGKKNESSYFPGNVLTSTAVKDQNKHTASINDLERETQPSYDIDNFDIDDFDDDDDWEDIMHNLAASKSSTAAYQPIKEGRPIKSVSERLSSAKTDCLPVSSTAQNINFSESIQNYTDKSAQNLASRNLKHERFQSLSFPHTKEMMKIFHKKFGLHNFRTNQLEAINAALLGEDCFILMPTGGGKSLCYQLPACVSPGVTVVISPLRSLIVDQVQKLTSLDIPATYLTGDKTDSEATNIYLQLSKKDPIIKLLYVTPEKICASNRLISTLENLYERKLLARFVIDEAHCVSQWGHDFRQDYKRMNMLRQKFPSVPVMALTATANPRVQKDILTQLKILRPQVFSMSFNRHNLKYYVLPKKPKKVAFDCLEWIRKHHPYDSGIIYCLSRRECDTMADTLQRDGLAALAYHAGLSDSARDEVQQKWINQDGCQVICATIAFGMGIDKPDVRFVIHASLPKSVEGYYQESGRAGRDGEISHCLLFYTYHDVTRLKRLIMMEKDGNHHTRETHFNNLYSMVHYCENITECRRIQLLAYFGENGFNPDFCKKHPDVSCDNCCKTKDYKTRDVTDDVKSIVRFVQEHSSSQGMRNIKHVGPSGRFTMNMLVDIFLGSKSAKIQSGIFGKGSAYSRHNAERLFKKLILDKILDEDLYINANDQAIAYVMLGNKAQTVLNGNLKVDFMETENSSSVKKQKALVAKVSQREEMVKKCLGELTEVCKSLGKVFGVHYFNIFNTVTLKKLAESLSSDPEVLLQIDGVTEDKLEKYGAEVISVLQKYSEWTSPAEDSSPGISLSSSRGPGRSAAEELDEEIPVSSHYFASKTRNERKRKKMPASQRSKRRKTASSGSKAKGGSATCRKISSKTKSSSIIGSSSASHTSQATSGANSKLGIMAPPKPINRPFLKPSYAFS
FEN1 inh-1: blocks human flap endonuclease 1; P39748; Recombinant FEN1 flap cleavage, fluorescence, 15 min; Potency, µM (series often up to 114 µM), actives largely listed as inhibitors; hit rate 0.35% among 390,000; further: nearly all actives have a fitted effect of over 65% in size
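Potency values derive from four-parameter Hill fits of normalized qHTS data. The reaction used 10 nM FEN1 preincubated 15 min at room temperature with compound, then 50 nM DNA substrate, read at 0 and 15 min.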
RECQ1 helicase: blocks DNA unwinding by human RECQ1; Potency, µM (titrated, usually from 57.3 µM), usual class: inhibitors; RECQ1 DNA unwinding, red fluorescence kinetic read; hit rate 0.54% among 240,000; further: nearly all actives have a fitted effect of over 30% in size
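50 nM RECQ1T1 preincubated 15 min with compound in Tris pH 8.0 buffer with MgCl2, DTT, Tween-20 and 2.5 ug/ml poly(dI-dC); started with 200 nM TAMRA/BHQ-2 forked duplex and 2 mM ATP. Unwinding read as fluorescence (525/598 nm), two reads 2 h apart.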
FEN1 inh-2: FEN1 inhibition, cherry-pick retest; shares compounds with FEN1 inh-1; FEN1 flap cleavage, TAMRA/BHQ2 fluorogenic DNA substrate; Potency, µM, usual class: inhibitors; hit rate 79% among 880; AID 720498; further: nearly all actives have a fitted effect of over 60% in size
Large screens that a line does not name were inactive (follow-up assays come after a bar, where shown). In the library only some 0.99% were active in any assay of this set; here they are far more common. The call rests on the fitted dose curve; in most records, active means well fitted curve in the direction sought with a large enough effect; inconclusive means small, poorly fitted or top-dose-only effect, or another doubt; inactive means no such curve, though single readings can be large; an effect the other way counts as inactive or inconclusive.

NC1=CC(=O)c2cccc3cccc1c23	none (no result: WRN inhibitor, FEN1 inh-1)
Cc1ccc(-c2nc(C(=O)NCCCN(C)C)cc3c2[nH]c2ccccc23)cc1	FEN1 inh-1 inconclusive (no result: L3MBTL1 inh, RECQ1 helicase) | FEN1 inh-2 38
O=C1c2cccnc2-c2ncccc21	none
O=C(COC(=O)c1ccc([N+](=O)[O-])o1)Nc1cccc(S(=O)(=O)N2CCOCC2)c1	FEN1 inh-1 28µM | FEN1 inh-2 19
Nc1ccc(C=C2C=Cc3ccccc32)cc1	none (no result: L3MBTL1 inh, BLM helicase inh, RECQ1 helicase)
CCSc1nnc2nc(C)cc(C)n12	none (no result: L3MBTL1 inh)
CN(C)S(=O)(=O)c1cccc(NC(=O)COC(=O)c2ccc([N+](=O)[O-])o2)c1	FEN1 inh-1 50µM | FEN1 inh-2 19
CN(CCC#N)C(=O)COC(=O)c1c2c(nc3ccccc13)/C(=C\c1ccco1)CC2	WRN inhibitor inconclusive, FEN1 inh-1 50µM (no result: L3MBTL1 inh, BLM helicase inh, RECQ1 helicase) | FEN1 inh-2 67
COC(=O)c1cc2c(-c3ccccc3)c(C)c3ccccn3c-2c1C(=O)OC	WRN inhibitor inconclusive, FEN1 inh-1 inconclusive (no result: L3MBTL1 inh) | FEN1 inh-2 85
O=C(O)c1cc(O)c2c(c1)[C@@H]([C@H]1c3cc(C(=O)O)cc(O)c3C(=O)c3c(O[C@@H]4O[C@H](CO)[C@@H](O)[C@H](O)[C@H]4O)cccc31)c1cccc(OC3O[C@H](CO)[C@@H](O)[C@H](O)[C@H]3O)c1C2=O (some centres undefined)	L3MBTL1 inh 0.16µM, WRN inhibitor 1.1µM, FEN1 inh-1 inconclusive (no result: BLM helicase inh, RECQ1 helicase) | FEN1 inh-2 30
O=C(/C=C/c1cccs1)N1CCC2(CC1)Oc1ccc(F)cc1C(=O)C21CC(c2ccccc2)=NO1 (centres undefined)	none (no result: L3MBTL1 inh)
O=C(NC1CCCCC1)[C@@H]1CSC2c3ccccc3C(=O)N21 (some centres undefined)	none (no result: L3MBTL1 inh, RECQ1 helicase)
CN1/C(=C\C=C2/SC(=S)NC2=O)C(C)(C)c2ccccc21	WRN inhibitor 28µM, BLM helicase inh inconclusive, FEN1 inh-1 inconclusive, RECQ1 helicase 32µM | FEN1 inh-2 67
CCCCn1c(N)c(N(CCC(C)C)C(=O)CSc2nc3ccccc3s2)c(=O)[nH]c1=O	none (no result: L3MBTL1 inh, BLM helicase inh, FEN1 inh-1, RECQ1 helicase)
O=C(COc1ccc(Cl)cc1)N1CCN(c2ccc([N+](=O)[O-])c(N3CCOCC3)c2)CC1	none
COc1ccc(S(=O)(=O)N2CCN(C(=O)c3ccc([N+](=O)[O-])o3)CC2)cc1	none (no result: L3MBTL1 inh, RECQ1 helicase) | FEN1 inh-2 76
CC[n+]1ccc(/C=C/c2ccc(N(C)C)cc2)c2ccccc21	L3MBTL1 inh 25µM, WRN inhibitor 45µM, FEN1 inh-1 40µM, RECQ1 helicase 35µM | FEN1 inh-2 48
CC(C)C[C@H]1CNC(=O)C(=O)N1C[C@@H]1CCCN1C[C@H](CC(C)C)N1C[C@H](Cc2ccccc2)N(CCc2ccccc2)C(=O)C1=O	none (no result: L3MBTL1 inh, BLM helicase inh, FEN1 inh-1, RECQ1 helicase)
CC1Sc2ccc(S(=O)(=O)N3CCC(C(=O)Nc4ccc(Cl)cc4)CC3)cc2NC1=O (centres undefined)	WRN inhibitor 79µM, FEN1 inh-1 inconclusive (no result: L3MBTL1 inh, RECQ1 helicase) | FEN1 inh-2 48
S=c1[nH]nc(-c2ccccn2)n1/N=C/c1ccccc1	L3MBTL1 inh inconclusive
O=C(O)c1ccc(-n2cccc2/C=C2/NC(=O)N(c3cccc(Cl)c3)C2=O)cc1	WRN inhibitor inconclusive, FEN1 inh-1 40µM, RECQ1 helicase 22µM (no result: L3MBTL1 inh) | FEN1 inh-2 67
COC(=O)CCCCC1SCC2NC(=O)NC21O (centres undefined)	none (no result: L3MBTL1 inh)
CC(=O)Nc1ccc(S(=O)(=O)Nc2nc3ccccc3nc2Nc2ccc(C(=O)O)c(O)c2)cc1	L3MBTL1 inh 3.2µM, FEN1 inh-1 20µM (no result: BLM helicase inh, RECQ1 helicase) | FEN1 inh-2 76
Cc1ccc(/C=C/c2nc3sc(C(=O)O)c(C)c3c(=O)[nH]2)cc1[N+](=O)[O-]	WRN inhibitor inconclusive (no result: L3MBTL1 inh, RECQ1 helicase) | FEN1 inh-2 76
Cc1cccc(NC(=O)COC(=O)c2ccc([N+](=O)[O-])o2)c1C	FEN1 inh-1 inconclusive | FEN1 inh-2 21
CN1C=C/C(=C\c2cc[n+](C)c3ccccc23)c2ccccc21	WRN inhibitor 40µM, BLM helicase inh inconclusive, FEN1 inh-1 28µM (no result: L3MBTL1 inh) | FEN1 inh-2 8.5
NN1C(=O)/C(=C2/Sc3ccccc3N2CCCS(=O)(=O)O)SC1=S	FEN1 inh-1 35µM (no result: RECQ1 helicase) | FEN1 inh-2 inconclusive
CCOC(=O)c1cc([N+](=O)[O-])sc1NC(=O)CC	none
O=C1Nc2ccccc2Oc2cc([N+](=O)[O-])cc(Oc3ccccc3)c21	WRN inhibitor inconclusive, FEN1 inh-1 inconclusive | FEN1 inh-2 85
O=C(CSc1nc2ccccc2[nH]1)N1CCCCC1	none (no result: L3MBTL1 inh)
O=C(CCCc1nc2ccccc2s1)NC1CCOC1=O (centres undefined)	none
O=C(Nc1ccc(S(=O)(=O)O)cc1)c1ccc2c(c1)S(=O)(=O)c1ccccc1C2=O	FEN1 inh-1 45µM (no result: L3MBTL1 inh, BLM helicase inh, RECQ1 helicase) | FEN1 inh-2 76
COc1cc(-c2cc(=O)c3c(O)c(OC)c(OC)c(O)c3o2)ccc1O	L3MBTL1 inh inconclusive, WRN inhibitor inconclusive, FEN1 inh-1 inconclusive, RECQ1 helicase 13µM | FEN1 inh-2 34
COc1cc(/C=N/NC(=S)Nc2cccc(S(=O)(=O)N(C)C)c2)cc(OC)c1O	none
C/C(=N\NC(=O)c1ccc(OC2OCCOC2Oc2ccc(C(=O)N/N=C(\C)c3ccncc3)cc2)cc1)c1ccncc1 (centres undefined)	none | FEN1 inh-2 67
O=C(O)C1=C(OCc2ccc(F)c(F)c2)C(=O)NCC1	none
OC1CCCN(Cc2ccc3ccc4cccc5ccc2c3c45)C1 (centres undefined)	FEN1 inh-1 56µM | FEN1 inh-2 43
Cc1ccccc1CN1CCc2nc(N3CCN(c4ncccn4)CC3)ncc2C1	FEN1 inh-1 inconclusive (no result: L3MBTL1 inh, WRN inhibitor, RECQ1 helicase) | FEN1 inh-2 67
NC(=O)N=Nc1c2[nH]c3ccccc3nc-2c2ccccc12	FEN1 inh-1 10µM | FEN1 inh-2 3.4
CN(C)S(=O)(=O)c1cccc(NC(=S)N/N=C/c2ccc(O)c(O)c2O)c1	L3MBTL1 inh 1.6µM, WRN inhibitor 28µM, FEN1 inh-1 20µM | FEN1 inh-2 8.5
O=c1c2ccccc2c(/C=N/NS(=O)(=O)c2ccccc2)c(O)n1-c1ccccn1	WRN inhibitor inconclusive | FEN1 inh-2 inconclusive
Cc1c(CCC(=O)O)c(=O)oc2c(C)c3occ(-c4ccc(Br)cc4)c3cc12	WRN inhibitor 63µM (no result: L3MBTL1 inh, RECQ1 helicase) | FEN1 inh-2 inconclusive
Cc1ccc(Nc2nc(/N=C/NO)n[nH]2)cc1C	none
CN(C)CCN(Cc1ccco1)S(=O)(=O)c1cc2c(cc1Cl)NC(=O)CO2	none (no result: L3MBTL1 inh, WRN inhibitor, RECQ1 helicase)
CCOC(=O)c1c(CSc2ccccc2)n(C)c2cc(Br)c(OCC(O)CNC(CO)(CO)CO)cc12 (centres undefined)	WRN inhibitor inconclusive, FEN1 inh-1 45µM | FEN1 inh-2 43
CCCNC(=O)CSc1cn(CC(=O)N2CCCCCC2)c2ccccc12	none (no result: L3MBTL1 inh, WRN inhibitor, RECQ1 helicase)
